How the values were obtained:
[1] = test system: Vero E6 infected with SARS-CoV-2; assay: morphology score (similarity to uninfected cells); higher = more like uninfected cells; settings: 24 h
[2] = test system: Vero E6 infected with SARS-CoV-2; assay: SARS-CoV-2 infection rate relative to infected DMSO; higher = more infection, active = 60 or less; settings: 24 h

| Structure (SMILES) | morphology score [1] | SARS-CoV-2 infection rate [2] |
| --- | --- | --- |
| CCCOc1ccc(C(=O)OCCN(CC)CC)cc1N [proxymetacaine] (10 µM) | -0.0115 | 108% (inactive) |
| Cc1nc2c(O)cccc2c(=O)[nH]1 (10 µM) | -0.0261 | 114% (inactive) |
| O=C1C=CC(=O)C2=C1C1c3ccccc3C2c2ccccc21 (10 µM) | 0.00761 | 102% (inactive) |
| c1ccc(CC2=NCCN2)cc1 [tolazoline] (10 µM) | 0.146 | 99.5% (inactive) |
| COc1cc(N)cn[n+]1-c1ccccc1 [amezinium] (10 µM) | 0.0864 | 100% (inactive) |
| COc1cc(Nc2ncc(F)c(Nc3ccc4c(n3)NC(=O)C(C)(C)O4)n2)cc(OC)c1OC (10 µM) | 0.09 | 124% (inactive) |
| Clc1ccc2nsnc2c1NC1=NCCN1 [tizanidine] (10 µM) | -0.0251 | 112% (inactive) |
| CC(C(=O)O)c1ccc2c(c1)Cc1cccnc1O2 (centres undefined) [pranoprofen] (10 µM) | -0.152 | 122% (inactive) |
| COC1(C[S@@+]([O-])c2ccccc2)CCN(CCc2c[nH]c3ccc(F)cc23)CC1 (10 µM) | -0.00604 | 102% (inactive) |
| COc1cc2c(cc1OC)C1CC(=O)C(CC(C)C)CN1CC2 (centres undefined) [tetrabenazine] (10 µM) | 0.159 | 102% (inactive) |
| C=C1CC[C@H](O)C/C1=C/C=C1\CCC[C@]2(C)[C@@H]([C@H](C)CCCC(C)(C)O)CC[C@@H]12 [calcifediol] (10 µM) | -0.0147 | 115% (inactive) |
| COC(F)(F)C(Cl)Cl [methoxyflurane] (10 µM) | 0.106 | 100% (inactive) |
